Screening data from PubChem BioAssay.
IDE exosite FP = exo-site inhibitors of human insulin-degrading enzyme. P14735. purified IDE, FL-6b probe fluorescence polarization; stronger effect = lower value. z-score at 20 µM. AID 1259349. 17,000 tested, 6.3% active;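 active means z-score of -3 or lower, meaning strong loss of probe binding signal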;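 further: His-tagged human IDE residues 42-1019 made in E. coli with 30 nM FL-6b probe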
* marks the source's active call; other numbers are inactive results. The full list was thinned out, with hits kept by preference.

SMILES | IDE exosite FP
CCCNC(=O)N1CC(=O)N2[C@H](CO)[C@@H](c3ccc(C#CCC4CCCC4)cc3)[C@@H]2C1 | 0.93
COc1ccc(C#Cc2ccc([C@H]3[C@@H](CO)N4C(=O)CN(C(=O)c5ccccc5)C[C@@H]34)cc2)cc1 | 1.8
CC(=O)N1CCCCN2[C@H](CO)[C@H](c3ccc(C#Cc4ccccc4F)cc3)[C@H]2C1 | -7.3*
COc1ccccc1S(=O)(=O)N1C[C@@H]2N[C@H](C1)C2c1ccc(-c2cccc(F)c2)cc1 (stereo not given in full) | 4.2
CCNC[C@@H]1[C@@H](c2ccc(-c3ccc(F)cc3)cc2)[C@@H](CO)N1C(=O)C1CC1 | 0.61
COc1ccc(NC(=O)N2CC(=O)N3[C@@H](CO)[C@H](c4ccc(/C=C/c5ccccc5)cc4)[C@@H]3C2)cc1 | 2.6
O=C1CN(S(=O)(=O)Cc2ccccc2)C[C@H]2[C@H](c3ccc(C#Cc4ccc(F)cc4)cc3)[C@@H](CO)N12 | 0.99
O=C(c1ccccn1)N1CC(=O)N2[C@H](CO)[C@H](c3ccc(C#CCc4ccccc4)cc3)[C@@H]2C1 | -1.8
COc1ccc(-c2ccc([C@@H]3[C@@H](CO)N4C(=O)CN(C(=O)C5CC5)C[C@@H]34)cc2)cc1 | -2.5
CCCC#Cc1ccc([C@@H]2[C@H](CO)N3CCCCN(C(=O)NC4CCCC4)C[C@@H]23)cc1 | -5.2*
O=C(C1CCOCC1)N1CC(=O)N2[C@H](CO)[C@@H](c3ccc(-c4ccccc4F)cc3)[C@H]2C1 | 2.9
C/C=C/c1ccccc1[C@@H]1[C@@H](C#N)N(C(=O)CN2CCOCC2)[C@@H]1CO | 0.38
COc1cccc(S(=O)(=O)N2CCCCN3[C@H](C2)[C@@H](c2ccc(-c4cncnc4)cc2)[C@@H]3CO)c1 | 0.96
CC(=O)N1CCCCN2[C@H](C1)[C@H](c1ccc(-c3ccccc3)cc1)[C@@H]2CO | 0.47
CCS(=O)(=O)N1CCCCN2[C@H](CO)[C@H](c3ccc(-c4ccccc4C)cc3)[C@H]2C1 | -8.3*
CCc1sc(N2[C@H](C#N)[C@H](c3ccccc3-c3ccccc3)[C@H]2CO)nc1C | -0.55
COc1ccc2c3c([nH]c2c1)[C@H](CO)N(Cc1ccccn1)CC31CCN(C(C)=O)CC1 | -2.8
CCN1CC(=O)N2[C@H](CO)[C@@H](c3ccc(-c4ccccc4F)cc3)[C@H]2C1 | 1.9
O=C1CN(S(=O)(=O)Cc2ccccc2)C[C@@H]2[C@@H](c3ccc(C#Cc4cccnc4)cc3)[C@@H](CO)N12 | 0.8
CCS(=O)(=O)N1CC2(CN(CC3CCOCC3)[C@H](CO)c3c2c2ccc(OC)cc2n3C)C1 | -2.6
COc1ccccc1-c1ccc([C@@H]2[C@@H](C#N)N(C(=O)NC(C)C)[C@@H]2CO)cc1 | -13*
Cc1cccc(-c2ccc([C@H]3[C@H](CO)N4CCCCN(C(=O)NC(C)C)C[C@@H]34)cc2)c1 | -14*
COc1ccc(C#Cc2ccc([C@H]3[C@H](CO)N4C(=O)CN(C(=O)c5ccncc5)C[C@@H]34)cc2)cc1 | 1.4
O=C(Nc1ccc(F)cc1)N1CC(=O)N2[C@@H](CO)[C@H](c3ccc(C#Cc4cccnc4)cc3)[C@@H]2C1 | 0.2
COc1cccc(-c2ccc([C@@H]3[C@@H](C#N)N(C(=O)Cc4ccccc4)[C@@H]3CO)cc2)c1 | -5.3*
SMILES | IDE exosite FP
CCCNC(=O)Nc1ccc2c(c1)OC[C@H](C)N(S(C)(=O)=O)C[C@@H](C)[C@@H](OC)CN(C)C2=O | 0.71
COc1ccc(-c2ccc([C@H]3[C@H]4CN(C(=O)C5CCC5)CC(=O)N4[C@H]3CO)cc2)cc1 | -0.16
CC(C)NC(=O)N(C)C[C@@H]1Oc2ccc(NC(=O)Cc3ccccc3)cc2CC(=O)N([C@@H](C)CO)C[C@@H]1C | 1.5
C[C@@H]1CCCCO[C@@H](CN(C)S(=O)(=O)c2cn(C)cn2)[C@@H](C)CN([C@@H](C)CO)C(=O)c2cc(NC(=O)Nc3cccc4ccccc34)ccc2O1 | -4.2*
COc1cccc(C#Cc2ccc([C@@H]3[C@H]4CN(C(=O)c5ccccc5)CC(=O)N4[C@H]3CO)cc2)c1 | 3.7
COCC(=O)N1[C@@H](CO)[C@H](c2ccccc2)C12CN(C(=O)c1ccccc1)C2 | -0.064
C[C@@H]1CCn2cc(nn2)COC[C@H](c2ccccc2)NC1=O | -0.21
O=C([C@@H]1[C@@H](CO)[C@@H]2Cn3c(ccc(-c4ccc(F)cc4)c3=O)[C@@H]2N1Cc1cocn1)N1CCCCC1 | 0.84
O=C(c1ccc2c(c1)OCO2)N1CC(=O)N2[C@H](C1)[C@H](c1ccc(C#CCC3CCCC3)cc1)[C@@H]2CO | 2.4
CC(C)CC#Cc1ccc([C@H]2[C@@H](CO)N3CCCCN(C(=O)NC4CCCC4)C[C@@H]23)cc1 | -0.55
CN1CCCCN2[C@H](C1)[C@@H](c1ccc(/C=C/c3ccccc3)cc1)[C@@H]2CO | -2.5
CO[C@H]1CN(C)C(=O)c2cc(NC(=O)CC(F)(F)F)ccc2OC[C@H](C)N(CC2CC2)C[C@@H]1C | 1.6
COCC(=O)N1CCCCN2[C@H](CO)[C@H](c3ccc(C#Cc4ccccc4)cc3)[C@@H]2C1 | -8.4*
CS(=O)(=O)N1[C@@H](C#N)[C@H](c2ccc(-c3ccccc3F)cc2)[C@@H]1CO | -5.2*
COc1ccc(C#Cc2ccc([C@H]3[C@H](CO)N4C(=O)CN(C(=O)c5ccccc5)C[C@@H]34)cc2)cc1 | 1.9
COc1ccccc1C#Cc1ccc([C@@H]2[C@@H](C#N)N(C(=O)C3CC3)[C@H]2CO)cc1 | -4.2*
O=C(Cc1cccnc1)N1CC(=O)N2[C@H](CO)[C@@H](c3ccc(/C=C/c4ccccc4)cc3)[C@@H]2C1 | -0.7
Cc1ccccc1S(=O)(=O)N1CC(=O)N2[C@H](CO)[C@H](c3ccc(C#CCN(C)C)cc3)[C@@H]2C1 | 1.6
C/C=C/c1ccccc1[C@H]1[C@H](C#N)N(C(=O)c2cccnc2)[C@H]1CO | 0.035
Cc1ccccc1-c1ccc(C2[C@H]3CNC[C@@H]2N3S(=O)(=O)c2cn(C)cn2)cc1 (stereo not given in full) | -4.9*
CO[C@H]1CN(C)C(=O)c2ccc(NC(C)=O)cc2OC[C@@H](C)N(Cc2cccc(F)c2)C[C@H]1C | 0.98
CC=Cc1ccc2n(c1=O)C[C@H]1[C@H](CO)[C@@H](C(=O)N[C@@H](C)c3ccccc3)[C@@H]2N1Cc1cncnc1 (mixture of isomers) | 0.5
COc1cccc(C#Cc2ccc([C@H]3[C@H](CO)N4C(=O)CN(C(=O)c5ccccc5)C[C@@H]34)cc2)c1 | -2.2
CN(C)C(=O)c1cccc(-c2ccc(C3[C@@H]4CN(S(=O)(=O)c5cccc(Cl)c5)C[C@H]3N4)cc2)c1 (stereo not given in full) | 0.24
COc1ccc(C#Cc2ccc([C@@H]3[C@H](CO)N4CCCCN(C)C[C@@H]34)cc2)cc1 | -0.084
SMILES | IDE exosite FP
CN(C)CC(=O)N1[C@@H](C#N)[C@@H](c2ccc(-c3ccc(C(=O)N(C)C)cc3)cc2)[C@@H]1CO | 0.87
C/C=C/c1ccc([C@@H]2[C@@H](CO)N3C(=O)CN(Cc4ccc(C)cc4)C[C@@H]23)cc1 | 1.2
O=C(c1ccncc1)N1CCCCN2[C@H](CO)[C@@H](c3ccc(C#Cc4ccccn4)cc3)[C@@H]2C1 | -1.9
CN1C(=O)c2cc(NC(=O)Nc3ccccc3F)ccc2OC[C@H]2O[C@@H](CC(=O)NCCc3ccncc3)CC[C@H]21 | -1.5
O=S(=O)(c1ccccc1F)N1CCCCN2[C@H](CO)[C@H](c3ccc(-c4cccnc4)cc3)[C@H]2C1 | -0.75
O=C(NC[C@@H]1N[C@@H](CO)[C@@H]1c1ccc(-c2ccccc2F)cc1)c1ccccn1 | -4.5*
